Assay results from PubChem BioAssay AID1159580 (chemical genetic matrix, 2015).
Out of some 5,500 compounds screened, about 2,000 (36%) were called active. About 18% were inconclusive and are not listed. Cut-off read from the data, not from the text of the source: active = normalized growth mostly below about 0.91 (no sharp cut-off); inconclusive = no clear call, values can overlap the other calls; inactive = mostly above about 0.92. This is one part of the list.

Experiment: chemical genetic growth profiling, strain panel (AID 1159580);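 note: tested at 20 µM; growth read once vehicle control cultures reached saturation at 30 °C; 1 = growth at the plate median or of vehicle wells; lower values mean less growth of the strain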
Settings: S. cerevisiae deletion strains, growth OD

Measured: normalized growth

CN(C)CCCC1(c2ccc(F)cc2)OCc2cc(C#N)ccc21 (centres undefined)
inactive: locus YAL021C, strain ccr4, hits give low values 0.999 | locus YAL026C, strain drs2, hits give low values 0.995 | locus YAL030W, strain snc1, hits give low values 0.987 | locus YAL040C, strain CLN3, hits give low values 0.984 | locus YBL061C, strain skt5, hits give low values 0.991 | locus YBR009C, strain hhf1, hits give low values 0.979 | locus YBR023C, strain chs3, hits give low values 0.987 | locus YBR171W, strain sec66, hits give low values 0.983 | locus YBR231C, strain swc5, hits give low values 0.981 | locus YBR279W, strain paf1, hits give low values 0.979 | locus YCL011C, strain gbp2, hits give low values 0.99 | locus YCL016C, strain dcc1, hits give low values 0.997 | locus YCL061C, strain MRC1, hits give low values 0.987 | locus YCL069W, strain vba3, hits give low values 0.992 | locus YCR088W, strain abp1, hits give low values 0.983 | locus YDL005C, strain med2, hits give low values 0.985 | locus YDL040C, strain nat1, hits give low values 0.985 | locus YDR001C, strain nth1, hits give low values 0.981 | locus YDR069C, strain doa4, hits give low values 0.983 | locus YDR137W, strain rgp1, hits give low values 0.991 | locus YDR159W, strain sac3, hits give low values 0.985 | locus YDR195W, strain ref2 0.946 | locus YDR297W, strain sur2, hits give low values 0.993 | locus YDR334W, strain swr1, hits give low values 0.983 | locus YDR335W, strain msn5, hits give low values 0.991 | locus YDR392W, strain spt3, hits give low values 0.894 | locus YEL003W, strain gim4, hits give low values 0.987 | locus YEL037C, strain rad23, hits give low values 1 | locus YEL061C, strain CIN8 (second series), hits give low values 0.986 | locus YER002W, strain NOP16, hits give low values 0.994 | locus YER015W, strain faa2, hits give low values 0.985 | locus YER016W, strain bim1, hits give low values 0.985 | locus YER111C, strain swi4, hits give low values 0.983 | locus YER155C, strain BEM2 (second series), hits give low values 0.944 | locus YFR010W, strain ubp6, hits give low values 0.976 | locus YGL167C, strain pmr1, hits give low values 0.99 | locus YGL173C, strain kem1, hits give low values 0.989 | locus YGL227W, strain vid30, hits give low values 0.989 | locus YGL240W, strain doc1, hits give low values 0.97 | locus YGL253W, strain hxk2, hits give low values 0.993 | locus YGR229C, strain SMI1, hits give low values 1.01 | locus YHR013C, strain ard1, hits give low values 0.975 | locus YHR027C, strain rpn1, hits give low values 0.985 | locus YHR030C, strain SLT2, hits give low values 1.02 | locus YHR079C, strain IRE1, hits give low values 1.03 | locus YHR142W, strain chs7, hits give low values 1 | locus YJL092W, strain hpr5, hits give low values 0.995 | locus YJL095W, strain BCK1 (second series), hits give low values 0.989 | locus YJL095W, strain BCK1, hits give low values 1.03 | locus YJL115W, strain asf1, hits give low values 0.985 | locus YJL129C, strain trk1, hits give low values 1 | locus YJL154C, strain vps35, hits give low values 0.989 | locus YJL164C, strain tpk1, hits give low values 0.987 | locus YJL166W, strain qcr8, hits give low values 1 | locus YJL187C, strain SWE1, hits give low values 0.987 | locus YJR066W, strain TOR1, hits give low values 0.998 | locus YKL160W, strain elf1, hits give low values 1 | locus YKR026C, strain gcn3, hits give low values 0.96 | locus YKR091W, strain srl3, hits give low values 0.991 | locus YLL001W, strain dnm1, hits give low values 0.994 | locus YLL026W, hits give low values 0.986 | locus YLL041C, strain sdh2, hits give low values 0.992 | locus YLR027C, strain aat2, hits give low values 0.98 | locus YLR113W, strain HOG1, hits give low values 1.01 | locus YLR221C, strain rsa3, hits give low values 1 | locus YLR258W, strain gsy2, hits give low values 0.98 | locus YLR262C, strain YPT6 (second series), hits give low values 1.05 | locus YLR320W, strain mms22, hits give low values 0.993 | locus YLR342W, strain FKS1, hits give low values 0.999 | locus YLR357W, strain rsc2, hits give low values 0.952 | locus YLR370C, strain arc18, hits give low values 0.989 | locus YLR384C, strain iki3, hits give low values 0.98 | locus YML120C, strain ndi1, hits give low values 0.978 | locus YMR058W, strain fet3, hits give low values 0.993 | locus YMR125W, strain sto1, hits give low values 0.951 | locus YMR129W, hits give low values 0.999 | locus YMR205C, strain PFK2, hits give low values 0.946 | locus YMR231W, strain pep5, hits give low values 0.984 | locus YMR263W, strain SAP30, hits give low values 0.962 | locus YNL071W, strain lat1, hits give low values 0.99 | locus YNL153C, strain GIM3, hits give low values 0.997 | locus YNL175C, strain NOP13, hits give low values 1 | locus YNL183C, strain NPR1, hits give low values 1 | locus YNL197C, strain WHI3, hits give low values 1 | locus YNL209W, strain ssb2, hits give low values 0.992 | locus YNL224C, strain SQS1, hits give low values 1.02 | locus YNL248C, strain rpa49, hits give low values 0.99 | locus YNL322C, strain KRE1 (second series), hits give low values 0.986 | locus YNR049C, strain mso1, hits give low values 0.982 | locus YOR001W, strain rrp6, hits give low values 0.987 | locus YOR070C, strain gyp1, hits give low values 0.985 | locus YOR080W, strain dia2, hits give low values 0.99 | locus YOR083W, strain WHI5 (second series), hits give low values 1.01 | locus YOR083W, strain WHI5, hits give low values 0.999 | locus YOR106W, strain vam3, hits give low values 1.01 | locus YOR231W, strain MKK1, hits give low values 1.03 | locus YOR265W, strain rbl2, hits give low values 0.987 | locus YOR270C, strain vph1, hits give low values 0.996 | locus YOR290C, strain snf2, hits give low values 0.985 | locus YPL051W, strain arl3, hits give low values 0.997 | locus YPL078C, strain atp4, hits give low values 1 | locus YPL106C, strain sse1, hits give low values 0.959 | locus YPL240C, strain hsp82, hits give low values 1 | locus YPL256C, strain CLN2, hits give low values 1.04
